# Results published in the supplement of paper PMC10849652.
# Targets with a hit are over-represented here; the source holds about 7,900 in all. About 0.6% of all pairs of compound and target were hits. Unmarked numbers belong to inactive results.
# What was measured:
# Experiment in all cases: log2 fold change, soluble protein after heating vs DMSO (PISA); higher = thermal stabilisation; K562 cells, 10 uM, 30 min; active = over 0.2 and 3.5 SD of the protein, either way, in both replicates (recomputed)
# [1] = compound: CC[C@@H]1C(=O)N(C)c2cnc(Nc3ccc(C(=O)NC4CCN(C)CC4)cc3OC)nc2N1C1CCCC1
# Summary of the method: (§1)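 Values are thermal stability changes relative to control samples and are taken from duplicates. They are stated as log2 fold changes. Before quantification by TMTpro 16plex LC-MS/MS with equalised channel sums, K562 cells at 2×10^6 cells/mL were treated with 10 μM compound for 30 min, heated in aliquots for 3 min across 48°C-58°C, pooled, extracted in PBS with 0.5% NP-40 at 4°C, and centrifuged at 21,000xg for 90 min to give the soluble supernatant.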
# volasertib = compound: CC[C@@H]1C(=O)N(C)c2cnc(Nc3ccc(C(=O)N[C@H]4CC[C@H](N5CCN(CC6CC6)CC5)CC4)cc3OC)nc2N1C(C)C [volasertib]
# Summary of the method: as §1
# [2] = compound: CC[C@H](C)N1C=C(C2=C(C=C(C=C21)C3=CN=C(C=C3)N4CCNCC4)C(=O)NCC5=C(C=C(NC5=O)C)C)C
# Summary of the method: as §1
# epoxomicin = compound: CC[C@H](C)[C@@H](C(=O)N[C@@H]([C@@H](C)O)C(=O)N[C@@H](CC(C)C)C(=O)[C@]1(CO1)C)NC(=O)[C@H]([C@@H](C)CC)N(C)C(=O)C [epoxomicin]
# Summary of the method: as §1
# [3] = compound: CCn1c(C(=O)N(C2CC2)C2CC2)cc2c3c(ncn3C)c(Nc3cc(C)n(C)n3)nc21
# Summary of the method: as §1
# [4] = compound: CCn1cc(-c2ccnc3[nH]c(-c4cccc(CN(C)C)c4)cc23)c(-c2ccc(NC(=O)N(C)C)cc2)n1
# Summary of the method: as §1
# [5] = compound: CN(C)CC(=O)Nc1ccc2[nH]c(=O)c3ccccc3c2c1
# Summary of the method: as §1
# rosiglitazone = compound: CN(CCOC1=CC=C(C=C1)C[C@H]2C(=O)NC(=O)S2)C3=CC=CC=N3 (racemic) [rosiglitazone]
# Summary of the method: as §1
# [6] = compound: CN1C2=C(C3=C1C(=O)N(N=C3)CC4=CC(=CC=C4)N)SC(=C2)S(=O)C
# Summary of the method: as §1
# [7] = compound: CN1CCC(CNc2ccc3ncc(-c4cccc(OC(F)(F)F)c4)n3n2)CC1
# Summary of the method: as §1
# saracatinib = compound: CN1CCN(CCOc2cc(OC3CCOCC3)c3c(Nc4c(Cl)ccc5c4OCO5)ncnc3c2)CC1 [saracatinib]
# Summary of the method: as §1
# sotrastaurin = compound: CN1CCN(c2nc(C3=C(c4c[nH]c5ccccc45)C(=O)NC3=O)c3ccccc3n2)CC1 [sotrastaurin]
# Summary of the method: as §1
# alvocidib = compound: CN1CC[C@H](c2c(O)cc(O)c3c(=O)cc(-c4ccccc4Cl)oc23)[C@H](O)C1 [alvocidib]
# Summary of the method: as §1
# Tubastatin A = compound: CN1CCc2c(c3ccccc3n2Cc2ccc(C(=O)NO)cc2)C1 [Tubastatin A]
# Summary of the method: as §1
# [8] = compound: CNC(=O)C1=CC=CC=C1NC2=NC(=NC=C2Cl)NC3=C(C=C(C=C3)N4CCOCC4)OC
# Summary of the method: as §1
# defactinib = compound: CNC(=O)c1ccc(Nc2ncc(C(F)(F)F)c(NCc3nccnc3N(C)S(C)(=O)=O)n2)cc1 [defactinib]
# Summary of the method: as §1
# rucaparib = compound: CNCc1ccc(-c2[nH]c3cc(F)cc4c3c2CCNC4=O)cc1 [rucaparib]
# Summary of the method: as §1
# [9] = compound: CNc1nc(-c2ccc3c(N)n[nH]c3c2)cc(N2C[C@@H](C(=O)NC3CCCCC3)CC[C@H]2C)n1
# Summary of the method: as §1
# encorafenib = compound: COC(=O)N[C@@H](C)CNc1nccc(-c2cn(C(C)C)nc2-c2cc(Cl)cc(NS(C)(=O)=O)c2F)n1 [encorafenib]
# Summary of the method: as §1
# [10] = compound: COC(=O)[C@H](CCSC)NC(=O)C1=C(C=C(C=C1)NC[C@H](CS)N)C2=CC=CC=C2
# Summary of the method: as §1
# Sequence of UniProt P51571 (P51571 whole entry, looked up): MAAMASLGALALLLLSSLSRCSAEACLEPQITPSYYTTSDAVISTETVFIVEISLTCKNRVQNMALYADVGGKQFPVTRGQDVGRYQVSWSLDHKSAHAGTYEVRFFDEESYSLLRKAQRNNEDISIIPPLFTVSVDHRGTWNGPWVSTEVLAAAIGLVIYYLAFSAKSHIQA
# Sequence of UniProt Q9NQZ5 (Q9NQZ5 whole entry, looked up): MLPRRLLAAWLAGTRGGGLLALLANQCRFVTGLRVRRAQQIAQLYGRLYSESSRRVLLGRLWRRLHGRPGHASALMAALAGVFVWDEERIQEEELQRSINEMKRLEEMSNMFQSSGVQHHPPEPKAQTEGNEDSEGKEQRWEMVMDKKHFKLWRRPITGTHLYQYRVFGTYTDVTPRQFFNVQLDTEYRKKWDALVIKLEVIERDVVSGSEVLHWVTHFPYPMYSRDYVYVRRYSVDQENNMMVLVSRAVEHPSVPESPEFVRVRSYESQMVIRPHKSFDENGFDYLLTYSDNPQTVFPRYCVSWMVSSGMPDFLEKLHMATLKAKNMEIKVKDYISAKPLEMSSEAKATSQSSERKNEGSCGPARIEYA
# Sequence of UniProt Q99805 (Q99805 whole entry, looked up): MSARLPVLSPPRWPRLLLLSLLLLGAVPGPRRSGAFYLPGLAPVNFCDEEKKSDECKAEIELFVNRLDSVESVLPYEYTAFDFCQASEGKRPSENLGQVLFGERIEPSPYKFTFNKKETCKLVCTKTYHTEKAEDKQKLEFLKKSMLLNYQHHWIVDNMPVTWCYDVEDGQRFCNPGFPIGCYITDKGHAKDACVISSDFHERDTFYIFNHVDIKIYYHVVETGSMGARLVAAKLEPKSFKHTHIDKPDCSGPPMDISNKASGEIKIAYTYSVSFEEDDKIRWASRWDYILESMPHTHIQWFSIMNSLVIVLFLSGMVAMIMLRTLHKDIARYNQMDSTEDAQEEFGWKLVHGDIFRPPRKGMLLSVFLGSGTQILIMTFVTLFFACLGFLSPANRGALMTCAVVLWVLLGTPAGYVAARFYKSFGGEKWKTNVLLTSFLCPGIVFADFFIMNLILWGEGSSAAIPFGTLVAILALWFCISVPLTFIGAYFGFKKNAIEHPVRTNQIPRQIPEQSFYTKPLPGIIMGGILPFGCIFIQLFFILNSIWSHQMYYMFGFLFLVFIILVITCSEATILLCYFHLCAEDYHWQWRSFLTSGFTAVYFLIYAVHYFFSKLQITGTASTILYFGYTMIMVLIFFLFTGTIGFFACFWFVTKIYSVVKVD
# Sequence of UniProt P62072 (P62072 whole entry, looked up): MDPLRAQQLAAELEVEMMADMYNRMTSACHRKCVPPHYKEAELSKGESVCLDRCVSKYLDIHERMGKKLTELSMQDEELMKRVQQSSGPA
# Sequence of UniProt Q9UQ35 (Q9UQ35 whole entry, looked up): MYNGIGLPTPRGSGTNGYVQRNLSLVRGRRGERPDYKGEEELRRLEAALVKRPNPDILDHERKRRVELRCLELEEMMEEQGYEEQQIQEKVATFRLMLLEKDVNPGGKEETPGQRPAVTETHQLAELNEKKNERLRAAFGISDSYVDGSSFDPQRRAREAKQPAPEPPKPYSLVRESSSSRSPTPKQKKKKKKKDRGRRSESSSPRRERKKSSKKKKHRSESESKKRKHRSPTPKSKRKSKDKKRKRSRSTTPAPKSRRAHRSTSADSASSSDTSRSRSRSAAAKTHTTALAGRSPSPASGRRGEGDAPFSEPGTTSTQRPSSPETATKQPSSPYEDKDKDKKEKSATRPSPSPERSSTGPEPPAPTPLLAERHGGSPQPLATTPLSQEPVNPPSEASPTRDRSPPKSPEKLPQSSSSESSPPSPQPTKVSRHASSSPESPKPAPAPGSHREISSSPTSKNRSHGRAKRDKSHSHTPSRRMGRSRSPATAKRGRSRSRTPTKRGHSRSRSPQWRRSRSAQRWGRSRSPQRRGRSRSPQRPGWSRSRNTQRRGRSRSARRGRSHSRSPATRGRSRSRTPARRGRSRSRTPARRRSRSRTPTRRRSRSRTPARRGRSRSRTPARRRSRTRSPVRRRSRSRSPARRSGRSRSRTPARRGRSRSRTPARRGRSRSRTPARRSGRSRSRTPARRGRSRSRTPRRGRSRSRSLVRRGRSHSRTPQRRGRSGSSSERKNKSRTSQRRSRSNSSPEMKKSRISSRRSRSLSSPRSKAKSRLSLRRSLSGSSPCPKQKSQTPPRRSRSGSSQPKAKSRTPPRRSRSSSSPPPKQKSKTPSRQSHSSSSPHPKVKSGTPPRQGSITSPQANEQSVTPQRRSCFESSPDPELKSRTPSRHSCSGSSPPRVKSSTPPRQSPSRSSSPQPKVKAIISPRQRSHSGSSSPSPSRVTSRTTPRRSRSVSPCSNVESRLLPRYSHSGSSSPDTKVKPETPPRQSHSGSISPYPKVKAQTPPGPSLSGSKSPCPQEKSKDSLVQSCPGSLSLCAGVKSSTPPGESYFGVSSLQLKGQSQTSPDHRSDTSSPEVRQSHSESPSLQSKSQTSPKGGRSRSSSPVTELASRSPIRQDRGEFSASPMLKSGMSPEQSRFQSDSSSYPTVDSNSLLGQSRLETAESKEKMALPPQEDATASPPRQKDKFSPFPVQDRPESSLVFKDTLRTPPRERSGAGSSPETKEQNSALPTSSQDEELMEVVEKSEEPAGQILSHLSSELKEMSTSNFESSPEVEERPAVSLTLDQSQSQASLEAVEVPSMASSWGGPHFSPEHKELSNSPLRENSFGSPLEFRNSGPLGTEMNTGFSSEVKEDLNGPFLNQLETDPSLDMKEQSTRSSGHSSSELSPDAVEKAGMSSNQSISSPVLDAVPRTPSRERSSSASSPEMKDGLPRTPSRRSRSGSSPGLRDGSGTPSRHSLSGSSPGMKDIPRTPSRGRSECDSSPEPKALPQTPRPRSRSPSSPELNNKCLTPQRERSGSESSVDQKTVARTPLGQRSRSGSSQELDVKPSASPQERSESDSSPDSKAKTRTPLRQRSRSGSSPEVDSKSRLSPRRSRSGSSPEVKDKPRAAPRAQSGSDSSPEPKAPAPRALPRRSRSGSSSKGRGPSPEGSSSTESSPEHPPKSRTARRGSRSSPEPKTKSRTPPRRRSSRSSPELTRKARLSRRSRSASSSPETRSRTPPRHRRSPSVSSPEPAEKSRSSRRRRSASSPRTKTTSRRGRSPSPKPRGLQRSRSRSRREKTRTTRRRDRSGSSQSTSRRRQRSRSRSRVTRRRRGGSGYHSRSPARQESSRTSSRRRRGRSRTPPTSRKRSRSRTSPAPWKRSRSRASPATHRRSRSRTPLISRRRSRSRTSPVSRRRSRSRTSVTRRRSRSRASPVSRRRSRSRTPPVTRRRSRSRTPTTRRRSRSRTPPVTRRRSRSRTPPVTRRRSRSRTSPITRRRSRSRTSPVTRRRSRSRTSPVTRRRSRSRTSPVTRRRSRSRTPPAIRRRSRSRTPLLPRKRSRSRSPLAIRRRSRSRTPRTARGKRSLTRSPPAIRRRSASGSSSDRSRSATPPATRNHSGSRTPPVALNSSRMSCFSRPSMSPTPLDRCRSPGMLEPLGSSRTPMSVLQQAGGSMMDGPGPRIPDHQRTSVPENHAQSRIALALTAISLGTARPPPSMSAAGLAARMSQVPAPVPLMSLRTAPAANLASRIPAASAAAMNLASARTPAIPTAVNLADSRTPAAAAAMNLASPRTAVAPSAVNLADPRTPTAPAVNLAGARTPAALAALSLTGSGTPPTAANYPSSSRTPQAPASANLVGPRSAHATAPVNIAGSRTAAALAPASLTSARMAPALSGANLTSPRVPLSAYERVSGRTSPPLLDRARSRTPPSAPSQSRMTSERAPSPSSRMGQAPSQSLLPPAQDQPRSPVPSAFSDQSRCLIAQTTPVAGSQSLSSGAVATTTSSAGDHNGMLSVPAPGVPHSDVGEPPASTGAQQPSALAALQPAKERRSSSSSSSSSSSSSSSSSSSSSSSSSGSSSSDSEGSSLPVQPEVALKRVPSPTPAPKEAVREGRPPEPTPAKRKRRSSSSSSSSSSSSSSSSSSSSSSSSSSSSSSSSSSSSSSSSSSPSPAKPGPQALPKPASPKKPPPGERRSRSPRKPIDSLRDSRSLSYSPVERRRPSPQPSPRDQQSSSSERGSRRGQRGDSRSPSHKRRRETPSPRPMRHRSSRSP
# Sequence of UniProt Q02447 (Q02447 whole entry, looked up): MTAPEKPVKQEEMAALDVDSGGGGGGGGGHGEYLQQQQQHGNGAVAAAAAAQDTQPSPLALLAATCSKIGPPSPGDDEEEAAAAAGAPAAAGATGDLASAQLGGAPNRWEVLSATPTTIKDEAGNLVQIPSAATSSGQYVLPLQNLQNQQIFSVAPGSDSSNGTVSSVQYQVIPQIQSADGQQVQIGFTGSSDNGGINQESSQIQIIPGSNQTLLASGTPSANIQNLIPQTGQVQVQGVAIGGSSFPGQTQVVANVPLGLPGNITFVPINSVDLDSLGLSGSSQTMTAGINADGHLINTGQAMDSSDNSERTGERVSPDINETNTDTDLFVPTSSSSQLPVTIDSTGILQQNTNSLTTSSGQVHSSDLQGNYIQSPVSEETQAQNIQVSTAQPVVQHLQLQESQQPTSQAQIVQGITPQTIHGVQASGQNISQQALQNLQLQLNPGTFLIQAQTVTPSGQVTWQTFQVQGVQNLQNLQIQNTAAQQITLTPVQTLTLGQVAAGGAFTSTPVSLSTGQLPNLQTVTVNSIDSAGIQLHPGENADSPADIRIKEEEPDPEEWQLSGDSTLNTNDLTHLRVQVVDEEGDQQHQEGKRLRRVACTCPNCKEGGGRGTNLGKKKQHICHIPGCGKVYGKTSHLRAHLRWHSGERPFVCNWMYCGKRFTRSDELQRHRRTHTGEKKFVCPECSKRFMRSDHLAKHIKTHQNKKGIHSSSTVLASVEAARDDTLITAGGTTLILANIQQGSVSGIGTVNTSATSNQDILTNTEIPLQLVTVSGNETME
Target,log2 fold change [1],log2 fold change (volasertib),log2 fold change [2],log2 fold change (epoxomicin),log2 fold change [3],log2 fold change [4],log2 fold change [5],log2 fold change (rosiglitazone),log2 fold change [6],log2 fold change [7],log2 fold change (saracatinib),log2 fold change (sotrastaurin),log2 fold change (alvocidib),log2 fold change (Tubastatin A),log2 fold change [8],log2 fold change (defactinib),log2 fold change (rucaparib),log2 fold change [9],log2 fold change (encorafenib),log2 fold change [10]
STARD7 (UniProt Q9NQZ5),-0.07,-0.032,0.007,0.024,0.037,-0.123,0.012,0.055,0.012,-0.158,-0.021,0.041,-0.122,-0.005,-0.012,-0.047,-0.009,-0.014,0.03,-0.043
SRRM2 (UniProt Q9UQ35),-0.025,0.009,0.046,-0.071,-0.016,-0.072,0.053,0.046,0.062,-0.222,-0.026,-0.048,-0.412 (active),0.093,-0.264,-0.298,0.013,-0.009,-0.013,0.047
SPAST (UniProt Q9UBP0),-0.128,-0.242,0.107,0.021,-0.077,0.035,0.079,0.048,-0.046,-0.043,-0.016,-0.015,-0.203,0.003,-0.01,-0.056,0.073,0.115,0.038,-0.037
SLK isoform 2 (UniProt Q9H2G2),-0.095,-0.161,0.05,0.052,-0.002,-0.271 (active),-0.016,0.041,-0.022,-0.152,-0.015,-0.192,-0.031,0.025,0.079,-0.089,0.048,0.02,0.052,0.012
TM9SF2 (UniProt Q99805),-0.57 (active),-0.621 (active),-0.008,-0.034,0.033,-0.017,0.018,-0.052,-0.01,-0.182,0.038,-0.01,-0.039,-0.001,0.005,0.006,0.015,-0.031,0.001,-0.069
SP3 (UniProt Q02447),0.03,0.104,-0.019,-0.194,0.025,0.068,-0.074,-0.062,0.058,0.028,0.048,-0.122,0.033,-0.205,-0.032,0.042,-0.004,-0.05,-0.053,0.04
SSR4 (UniProt P51571),0.004,-0.01,-0.004,0.029,0.06,0.002,-0.022,0.015,-0.028,0.045,-0.008,0.013,-0.035,0.006,0.014,0.015,0,0.004,-0.028,-0.007
TIMM10 (UniProt P62072),0.029,0.052,-0.023,0.032,0.059,0.006,-0.046,-0.007,-0.074,0.14,-0.058,0.018,0.08,-0.027,-0.015,-0.073,-0.062,0.039,-0.013,0.002
